Hits are enriched below; roughly 2% of the tested compounds scored in any of these assays.
MsrA inh: bovine MsrA inhibition | purified bovine MsrA, absorbance read-out | inhibition, % at 15.5 µM | 360,000 tested, 0.75% active | AID 651718; in the data active = inhibition above about 4.5%;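 also: 0% = vehicle wells with enzyme and 100% = reference inhibitor wells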
PKA-R2B act: PKA-R2B complex activation; 340,000 tested, 0.079% active; PKA-R2B holoenzyme dissociation, Cy5-IP20 fluorescence polarization; R2B truncated from residue 108, S112A mutant; 0% DMSO only, 100% 113 µM cGMP; P22694+P31323; activation, % at 11.4 µM;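 active = activation above a cutoff set at the mean over all compounds plus 3 SD, cut at about 18% in these data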;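 also: higher means more holoenzyme dissociation and a rise in polarization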
Target sequence (P31323 whole entry, looked up, other chains not shown, the tested form may be a part): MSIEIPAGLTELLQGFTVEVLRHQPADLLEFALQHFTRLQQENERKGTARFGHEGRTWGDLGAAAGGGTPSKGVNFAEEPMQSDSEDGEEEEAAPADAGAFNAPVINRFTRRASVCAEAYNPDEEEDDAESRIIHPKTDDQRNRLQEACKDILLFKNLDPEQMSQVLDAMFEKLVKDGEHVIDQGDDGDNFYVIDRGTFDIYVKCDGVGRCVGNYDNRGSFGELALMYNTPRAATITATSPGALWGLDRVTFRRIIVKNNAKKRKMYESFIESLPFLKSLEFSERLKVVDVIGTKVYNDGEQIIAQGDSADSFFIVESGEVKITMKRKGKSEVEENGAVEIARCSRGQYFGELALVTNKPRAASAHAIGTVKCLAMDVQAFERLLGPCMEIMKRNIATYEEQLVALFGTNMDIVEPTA
Mot1-301 SUMO: SUMOylation pathway inhibition by Mot1-301 growth rescue | S. cerevisiae Mot1-301 growth rescue, ATP luminescence, 38.5C; percent above DMSO median, 100 means doubled | growth rescue, % at 18.8 µM | 320,000 tested, 1% active;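 active = every valid replicate shows activation above 250% relative to neutral control wells; inactive = the rest, any valid replicate at or below 250%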;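 also: OY570 slx delta 5 strain wells were the positive control but not used for scaling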
PKA-R1A act: PKA-R1A complex activation. PKA-R1A dissociation, Cy5-IP20 fluorescence polarization; scaled: DMSO 0%, 113 µM cGMP 100%. activation, % at 11.4 µM. 340,000 tested, 0.083% active. AID 504707;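 active = percent activation above the mean of all tested compounds plus 3 SD, cut at about 19% in these data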;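 also: higher means more PKAc released from R1A so a rise in polarization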
MsrA act: activates bovine MsrA enzyme; activation, % at 10.6 µM; AID 602163; 360,000 tested, 0.3% active; purified bovine MsrA, absorbance read-out; in the data active = activation above about 7.5%;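 also: 0% = vehicle and 100% = reference activator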
Yeast Mot1 SUMO: SUMO pathway inhibitors in yeast Mot1-301 growth; S. cerevisiae Mot1-301 galactose growth, ATP luminescence, 24 h; -100 = growth of slx-deleted rescue strain; growth activity, percent, % at 42 µM; shares compounds with Mot1-301 SUMO; 2,300 tested, under 10 active; AID 493004;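 active = Signal drops as the depositor expects, and the fitted half-maximal dose is no more than ten times the top valid tested dose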;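 also: more negative values mean stronger growth rescue toward the control strain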
Active calls of the source: *; x = no result given; + = active, no number.

SMILES	MsrA inh	PKA-R2B act	Mot1-301 SUMO	PKA-R1A act	MsrA act	Yeast Mot1 SUMO
NC(=O)c1ncn([C@@H]2O[C@H](C(=O)N3CCN(Cc4ccccn4)CC3)[C@@H](O)[C@H]2O)n1	-1	x	x	x	x	x
O=C(CSc1nnc(CNC(=O)c2ccccc2)o1)NCc1ccco1	1	3	800*	-3	-2	0
Cc1ccc(S(=O)(=O)Nc2n[nH]nc2C(=O)NC2CCCCC2)cc1	0	x	517*	x	-5	0
Cn1cccc1CC(=O)N/N=C/c1cccc([N+](=O)[O-])c1	-1	-5	409*	-4	-5	0
O=S(=O)(NCCO)c1cccc2cccnc12	0	-9	13	-2	-3	x
CCCCn1c(N)c(N(CCOC)C(=O)c2ccc(Cl)c(S(=O)(=O)N3CCCCC3)c2)c(=O)[nH]c1=O	0	-5	698*	6	-3	0
CCOc1ccc(-c2cc(C(=O)NCCCn3ccnc3)c3ccccc3n2)cc1	2	-8	21	-6	-3	x
COc1cc(C(=O)Nc2ccc3c(c2)OCCO3)ccc1-n1cnnn1	0	4	+	-2	1	0
COc1c2ccoc2nc2c(OC)c(OC[C@@H](O)C(C)(C)O)ccc12	0	-2	724*	-9	-12	-1
COc1ccc(CNS(=O)(=O)c2ccc3c(c2)CCN3C(=O)C2CCC2)cc1	-1	1	412*	7	-4	0
COc1ccc(CNC(=O)C2(C)Cc3c(-c4cccc(NC(C)=O)c4)ccnc3O2)cc1OC (stereo unspecified)	-1	x	x	x	-2	x
Cc1csc(CNc2ncnc3ccc(-c4ccccc4Cl)cc23)c1	0	-11	+	2	7	-1
COC(=O)c1ccc(Nc2nc3ccc(C)cc3n3cnnc23)cc1	1	11	55	-7	-1	x
CN(C)S(=O)(=O)c1ccc(Cl)c(NC(=O)CN2C(=O)NC(C)(C3CC3)C2=O)c1 (stereo unspecified)	0	-4	651*	-2	2	0
CCCCCC(=O)Nc1cc(S(=O)(=O)N2CCOCC2)ccc1N1CCCCC1	-1	-7	-5	0	0	x
COc1ccc(C2C3=C(CC(C)(C)CC3=O)Nc3n[nH]c(C)c32)cc1 (stereo unspecified)	4	0	365*	0	-2	0
COc1cc2c(cc1OC)-c1cc(Nc3ccc(C(=O)O)cc3)nc(=O)n1CC2	4	-8	10	1	-8	x
COc1ccccc1C(=O)NC(=O)COC(=O)Cc1ccccc1[N+](=O)[O-]	0	-7	617*	5	-1	-1
CCOC(=O)c1sc2ncnc(N3CCN(c4ccc(OC)cc4)CC3)c2c1C	-1	5	623*	7	-8	1
COC(=O)CCN1CCSCCS1(=O)=O	0	x	x	x	x	x
Cc1ccc(-n2nnnc2C(Cl)(Cl)c2nnnn2-c2ccc(C)cc2)cc1	-1	-4	+	-5	-1	0
O=C(NCc1ccccc1)C(CCc1ccccc1)n1c(=O)c(-c2ccccc2)nc2ccccc21 (stereo unspecified)	0	x	x	x	x	x
COC(=O)[C@]12CCCCC=C1N(Cc1ccccc1)C(=O)[C@H](CC(=O)NCCCCc1ccccc1)C2	-1	x	x	x	0	x
CC1(C)Oc2ccc3ccc(=O)oc3c2/C(=C/Nc2ccc(O)cc2)C1=O	-1	5	984*	4	-3	0
CCOc1ccc(NC(=O)CCSc2ccc(C)cc2)cc1	-1	2	5	5	-1	x
SMILES	MsrA inh	PKA-R2B act	Mot1-301 SUMO	PKA-R1A act	MsrA act	Yeast Mot1 SUMO
CCOc1ccccc1CN1[C@@H](c2ccc(OC)cc2)CC(C(=O)OC)(C(=O)OC)[C@H]1c1ccccc1	2	x	x	x	x	x
Cc1cc(=O)c(C(=O)O)cn1Nc1ccc(Cl)cc1	2	15	+	0	-2	0
C[C@@H]1ON(C)[C@H]2C[C@H]3c4[nH]c5c(-c6ccccc6)cccc5c4CCN3C[C@@H]12	0	x	x	x	x	x
CN(NC(=O)c1ccco1)c1nc2ccccc2nc1C(F)(F)F	0	2	81	-7	-3	x
O=C(CSc1ccc2nnc(-c3cccnc3)n2n1)Nc1ccccc1	2	2	21	8	-4	x
CCCCN(C/C=C/c1ccccc1OC)Cc1ccccc1	-1	-3	529*	-8	-5	0
S=c1[nH]nc(-c2ccccn2)n1/N=C/c1ccc(Cl)cc1	0	-4	21	0	-2	x
O=C(COC(=O)c1ccc([N+](=O)[O-])o1)Nc1ncc(Cl)cc1Cl	-1	-12	848*	1	2	-1
O=C(N[C@H](C(=O)N1CCC[C@H]1C(=O)NC1CCCC1)C1CCCCC1)c1ccc(Cl)cc1Cl	0	x	x	x	x	x
C=CCn1c(COc2cccc3ccc(C)nc23)nnc1SCC(N)=O	0	-2	6	-9	-11	x
O=c1c2ccccc2sn1-c1ccc(S(=O)(=O)N2CCCC2)cc1	-2	-5	38	-9	6	x
Clc1ccc(N=c2ssnc2Cl)nc1	1	-15	655*	-8	-2	0
O=C(O)c1ccc(COc2ccccc2/C=C2\NC(=O)N(Cc3ccccc3F)C2=O)cc1	3	4	6	5	-5	x
O=[N+]([O-])c1cccc(COc2ccc(CO)cc2)c1	-2	x	x	x	x	x
COc1cccc(/C=C2/C(=O)NN(c3ccc(Br)cc3)C2=O)c1O	4	-12	528*	-10	-3	0
Cc1c(N=Cc2nc3ccccc3[nH]2)c(=O)n(-c2ccccc2)n1C	4	-2	229	-14	-5	x
CC1=CS(=O)(=O)CC1Sc1ncn[nH]1 (stereo unspecified)	0	-13	557*	-8	-7	-1
Cc1cccc(C)c1NC(=O)CSc1ncnc2nc[nH]c12	-1	-9	381	4	0	x
Cc1ccc(-c2c(C(=O)O)c(C(=O)O)c3n2CSC3)cc1	-1	-9	-5	8	-4	x
COC(=O)c1cccc(NC(=O)c2cccnc2)c1	1	0	+	-8	-8	0
Cc1cc(O)c(/C=N/Nc2cccc(Cl)c2)c(=O)o1	0	1	416*	-4	-6	0
COc1cc(C(C2=C(O)CC(C)(C)CC2=O)C2C(=O)CC(C)(C)CC2=O)cc(OC)c1OC (stereo unspecified)	0	x	658*	x	-4	1

Bioassay records (PubChem)
